# D1 potentiator: human D1 dopamine receptor positive modulation | HEK293 TREx D1 cells, calcium flux, dopamine EC20 potentiation | 360,000 tested, 0.036% active | potentiation, % at 10 µM; in the data active = potentiation above about 30%
# Target sequence (P21728 whole entry, looked up): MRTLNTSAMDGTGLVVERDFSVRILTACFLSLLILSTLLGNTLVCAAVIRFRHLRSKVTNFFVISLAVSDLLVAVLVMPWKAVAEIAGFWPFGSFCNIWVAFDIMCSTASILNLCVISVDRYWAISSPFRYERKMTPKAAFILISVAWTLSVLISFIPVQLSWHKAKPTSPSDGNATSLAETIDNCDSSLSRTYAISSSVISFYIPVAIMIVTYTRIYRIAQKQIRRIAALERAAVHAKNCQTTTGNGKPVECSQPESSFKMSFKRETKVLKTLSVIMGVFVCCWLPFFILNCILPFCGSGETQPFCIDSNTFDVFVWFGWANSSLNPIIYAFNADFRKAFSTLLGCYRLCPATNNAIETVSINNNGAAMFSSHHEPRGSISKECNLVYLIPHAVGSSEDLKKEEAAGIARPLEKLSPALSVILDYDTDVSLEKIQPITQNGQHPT
# D3 antag: antagonists of human D3 dopamine receptor; AID 652054; 360,000 tested, 2.5% active; max response, negative = inhibition, %; D3R cells, DiscoveRx beta-arrestin luminescence, antagonist mode; stronger effect = lower value; in the data active = max response below about -50%; inconclusive = no clear call, values can overlap the other calls
#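 Cells plated overnight at 1500 cells/well, then exposed to library compounds with dopamine controls for 90 minutes at 37 degrees C. DiscoveRx reagent added for 30–60 minutes at room temperature; luminescence read, quantitative HTS format.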
# D1 antagonist: human D1 dopamine receptor antagonism. P21728. HEK293 TREx D1 cells, calcium flux, dopamine EC80; stronger effect = lower value. activity change, negative = inhibition, % at 10 µM. 360,000 tested, 3.2% active; in the data active = activity change below about -30%
#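 After overnight tetracycline induction at 30 C, force-coupled D1 HEK293 cells took up a no-wash calcium dye at room temperature. Compounds were added and monitored 180 s, and the response to EC80 dopamine was then recorded.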
# D1 ag: human D1 receptor agonism; HEK293 T-REx D1 cells, calcium flux, agonist mode; 360,000 tested, 1% active; activation, % at 2 µM; P21728; in the data active = activation above about 30%
#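 Agonism was scored from calcium flux recorded over 180 s (1 read/s) after pintool compound addition, following a 10-cycle baseline. Cells were inducible force-coupled HEK293 TREx D1, plated overnight at 30 C and loaded with no-wash calcium dye.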
# DRD3 agonist: activates the human D3 dopamine receptor | P35462 | D3R DiscoveRx beta-arrestin cells, luminescence, 90 min | 410,000 tested, 0.58% active | AID 652048 | max activation, %; in the data active = max activation above about 30%
#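 Agonist mode: compounds and dopamine controls were applied to plated cells for 90 min at 37 degrees C after an overnight attachment at 1500 cells/well. Luminescent read-out followed 30 - 60 minutes at room temperature with DiscoveRx detection reagent.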
# Hits are given with their value; – = inactive; ? = inconclusive; · = no result given. A selection: hits, their analogues and other compounds. The true share with any hit is near 6%.
SMILES,D1 potentiator,D3 antag,D1 antagonist,D1 ag,DRD3 agonist
O=C(O)COc1ccc(/C=N/Nc2nc(Nc3ccccc3)nc(N3CCCCC3)n2)cc1,–,-50.4,–,–,–
Cc1ccc(-n2c(SCC(=O)N3CCOCC3)nc(O)c(Cc3ccccc3)c2=O)cc1,–,–,-31,–,–
CC1(OC(=O)CCc2ccccc2)C(=O)C=C2C=C(c3ccc(C#N)cc3)N(CC3CC3)C=C2C1=O (centres undefined),–,–,–,–,–
Cn1ccnc1Sc1cc(NCCCO)c([N+](=O)[O-])c2nonc12,–,-112,–,–,–
O=[S+]([O-])(c1ccc2c(c1)OCCO2)N1CCN([S+](=O)([O-])c2cc(Cl)ccc2F)CC1,–,·,–,–,·
CCC(=O)N1CCN(c2ccc(NC(=O)c3ccc(C#N)cc3F)cc2Cl)CC1,–,–,–,–,–
CCOc1ccccc1N1CCN(Cc2cnc(-c3ccccc3)[nH]2)CC1,–,-94.0,–,–,–
Cc1ccc(S(=O)(=O)Oc2ccc(/C=N/NC(=O)c3cccnc3)cc2)cc1,–,–,–,–,–
CCc1ccc(C(=O)C(C)CN2CCCCC2)cc1 (centres undefined),·,·,·,·,–
OC(COc1ccc2c(c1)OCO2)CN1CCc2ccccc2C1 (centres undefined),–,-78.1,–,–,–
Cc1ccccc1Nc1nc(Cl)nc(NC(C)(C)C)n1,·,–,·,·,–
Cc1cccc(-c2nn3c(=O)cc(CN4CCN(S(=O)(=O)c5ccc(Cl)cc5)CC4)nc3s2)c1,–,·,–,–,–
COc1cc(NC(=O)c2cccc([N+](=O)[O-])c2C)ccc1NC(=O)c1ccco1,–,–,-36,–,–
CN1C(=CC=C2C=C(I)C(=O)C(I)=C2)C(C)(C)c2ccccc21,–,–,-42,–,–
COc1cccc(NC(=O)COc2ccc(C(=S)N3CCN(C)CC3)cc2OC)c1,–,–,-31,–,–
O=C(Nc1cccc(C(=O)OCc2cc(=O)n3c4c(sc3n2)CCCC4)c1)c1ccccc1,–,·,–,–,–
Cc1c(C(=O)NCc2ccccc2Cl)sc2nc3n(c(=O)c12)CCC3,–,·,–,–,–
O=[N+]([O-])c1cccc(CN2CCN(Cc3ccco3)CC2)c1,–,-75,–,–,–
O=C(Cn1cnc2c(OCc3ccccc3)ncnc21)NCc1ccccn1,·,-67.2,·,·,–
COC(=O)c1cc(OC)c(OC)c(OC)c1NC(=O)c1ccc(S(=O)(=O)N(C)C)cc1,–,-88.2,–,–,–
COc1cc(NC(=O)CCN2CCOCC2)cc(OC)c1,–,–,–,–,–
O=C(NCC(c1ccco1)N1CCN(c2ccccc2)CC1)C(=O)NC1CCCCC1 (centres undefined),–,–,–,–,36.7
O=C(CN1CCN(c2cccc(Cl)c2)CC1)Nc1ccc([N+](=O)[O-])cc1C(=O)Nc1ccccc1F,–,–,–,–,–
COc1ccc(C)cc1NC(=O)c1cc2c(s1)-c1ccccc1SC2,–,·,-32.4,–,–
Cc1cc(N2CCCC2=O)cc(C)c1S(=O)(=O)Nc1c(C)nn(C)c1C,–,–,–,–,–
SMILES,D1 potentiator,D3 antag,D1 antagonist,D1 ag,DRD3 agonist
O=C(N/N=C/c1cc(Br)cs1)C(O)c1ccccc1 (centres undefined),–,–,–,–,–
CCOC(=O)/C=C1\NC(C)(C)Cc2cc(OC)c(OC)cc21,–,–,-41,–,–
Cc1cc(C)c2c(SC(C)C)nc(N)nc2n1,–,–,–,–,–
N/C(=N\OC(=O)c1ccccc1Cl)c1cccnc1,–,–,–,–,–
CC(C)/C=C1\CC/C(=C\c2ccc(N(C)C)cc2)C1=O,–,–,-30.9,243.0,–
CC(C)[C@@H]1CC[C@@H](C)C[C@H]1OC(=O)c1ccccc1O,·,·,·,·,–
CC(C)(C)c1ccc(O)c(N=Cc2cc3c(cc2[N+](=O)[O-])OCO3)c1,–,–,–,–,–
COc1ccccc1N1CCN(C2CCN(C3CCC(c4ccccc4)CC3)CC2)CC1 (centres undefined),–,·,–,–,·
Cc1ccc(NC(=O)N2CCN(c3ccc(Cl)c(Cl)c3)CC2)cc1,–,·,-30,–,–
Cc1ccc(NC(=O)CCCOc2ccccc2)cc1S(=O)(=O)N1CCOCC1,–,–,-53,–,–
CN(Cc1ccc(OC(F)F)cc1)C(=O)c1ccc(S(=O)(=O)N(C)c2ccccc2)cc1,–,–,-39.8,–,–
O=C1CCC[C@@H]2C[C@@]3(C[C@@H]4CCN1[C@H]24)Nc1cc(Cl)ccc1NC3=NCc1ccccc1,·,–,·,·,–
COc1cc(C(=O)NNC(=S)NC(=O)c2ccc(Cl)cc2)cc(OC)c1OC,–,–,–,59.7,–
CCc1ccc(NC(=O)Cn2cnc3nc4c(cc3c2=O)CCCC4)cc1,–,·,-32,–,–
CC(C)CC(N)C(=O)OCc1ccc([N+](=O)[O-])cc1 (centres undefined),–,–,–,–,–
CCOc1ccc(-c2nc(C(N)=O)c3c(n2)n(-c2ccc4c(c2)OCO4)c(=O)n3CC)cc1,–,·,–,–,–
C=CCNC(=O)c1ccccc1NC(=O)C1CC(=O)N(C(C)C)C1 (centres undefined),–,–,–,–,–
Cc1c(CCCl)c(Cl)n2c(nc3ccccc32)c1C#N,·,-103.1,·,·,–
CN1CC2(C)OC(=O)C(Cl)=C2CC1c1ccccc1 (centres undefined),–,–,-55,–,–
COC(=O)C(CC(C)C)NC(=O)C(Cc1ccccc1)NC(=O)C1CCCN1C(=O)OC(C)(C)C (centres undefined),–,–,–,–,–
CC1(C(=O)NS(=O)(=O)c2ccc(C#N)cc2)CCN1C(=O)Cc1ccc(Cl)cc1Cl (centres undefined),·,–,·,·,–
CCOC(=O)c1c(NC(=O)c2cc(=O)c3cc(C)ccc3o2)sc2c1CCCC2,–,·,–,–,–
Cc1ccc(NCc2nnc(SCCN3CCCCC3)n2CC2CCCO2)c(C)c1 (centres undefined),–,-54.2,–,–,–
O=C(N/N=C/c1ccc(Cl)s1)C(O)c1ccccc1 (centres undefined),–,–,-37,–,–
COc1ccc(CCNC(=O)c2ccc(Cl)c(S(=O)(=O)N3CCCCCC3)c2)cc1,–,?,–,–,–
CCOC(=O)C1(C)CCCN(C(=O)c2cccc(OC(F)(F)F)c2)C1 (centres undefined),·,?,·,·,–
Cc1ccc(S(=O)(=O)N(C)C)cc1NC(=O)CCNC(=O)c1ccco1,–,–,–,–,–
O=C(NC(=S)Nc1ccc(N2CCOCC2)c(Cl)c1)c1sc2ccccc2c1Cl,–,–,-31.4,–,–
